Reference: PubChem BioAssay (NCI)
Compounds without any hit were thinned out: in the full panel of roughly 83,000, 20% have a hit.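 A percent growth of 40 corresponds to 60% growth inhibition; 0 means no net growth; -100 means all cells died. Active threshold: below 10.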 Values without a mark were called inactive. Calls of active or inactive are those of the source.

Key:
Assay in all cases: NCI-60 one-dose screen, 48 h (100 = growth as untreated, 0 = no growth, -100 = all killed)
Settings in all cases: 10 µM unless noted
SR leukemia = tested on: SR leukemia
RPMI-8226 leukemia = tested on: RPMI-8226 leukemia
OVCAR-8 ovarian = tested on: OVCAR-8 ovarian
OVCAR-4 ovarian = tested on: OVCAR-4 ovarian
SK-OV-3 ovarian = tested on: SK-OV-3 ovarian
IGROV1 ovarian = tested on: IGROV1 ovarian
OVCAR-3 ovarian = tested on: OVCAR-3 ovarian
HS 578T breast = tested on: HS 578T breast
NCI/ADR-RES ovarian = tested on: NCI/ADR-RES ovarian
T-47D breast = tested on: T-47D breast
BT-549 breast = tested on: BT-549 breast
MDA-MB-435 melanoma = tested on: MDA-MB-435 melanoma
SW-620 colon = tested on: SW-620 colon
MCF7 breast = tested on: MCF7 breast
HCT-116 colon = tested on: HCT-116 colon
HCC-2998 colon = tested on: HCC-2998 colon
KM12 colon = tested on: KM12 colon

CCC(C)N(CCNc1cc(OC)cc2cccnc12)CC(C)C (stereo not given)
growth (SR leukemia): 85.4% | growth (RPMI-8226 leukemia): 70.3% | growth (OVCAR-8 ovarian): 90.9% | growth (OVCAR-4 ovarian): 16.4% | growth (SK-OV-3 ovarian): 95.1% | growth (IGROV1 ovarian): 53.6% | growth (OVCAR-3 ovarian): 65.2% | growth (HS 578T breast): 110% | growth (NCI/ADR-RES ovarian): 83.5% | growth (T-47D breast): 6.53% (active) | growth (BT-549 breast): 106% | growth (MDA-MB-435 melanoma): 109% | growth (SW-620 colon): 85.5% | growth (MCF7 breast): 12.6% | growth (HCT-116 colon): 66.9% | growth (HCC-2998 colon): 96% | growth (KM12 colon): 97.5%

N#Cc1ccc(O)c(C2=NCC(c3ccccc3)O2)c1 (stereo not given)
growth (SR leukemia): 38% | growth (RPMI-8226 leukemia): 33.3% | growth (OVCAR-8 ovarian): 19.6% | growth (OVCAR-4 ovarian): 9.62% (active) | growth (SK-OV-3 ovarian): 45.3% | growth (IGROV1 ovarian): 33.1% | growth (OVCAR-3 ovarian): 7.61% (active) | growth (HS 578T breast): 77.2% | growth (NCI/ADR-RES ovarian): 1.45% (active) | growth (T-47D breast): -5.7% (active) | growth (BT-549 breast): 31.9% | growth (MDA-MB-435 melanoma): 57.8% | growth (SW-620 colon): 28.6% | growth (HCT-116 colon): 17.5% | growth (HCC-2998 colon): 47.8% | growth (KM12 colon): 37.2%

COc1ccc(NC2=C(I)C(=O)c3ncccc3C2=O)cc1
growth (SR leukemia): 6.66% (active) | growth (RPMI-8226 leukemia): 4.44% (active) | growth (OVCAR-8 ovarian): 8.5% (active) | growth (OVCAR-4 ovarian): -88.3% (active) | growth (SK-OV-3 ovarian): 50% | growth (IGROV1 ovarian): -43.9% (active) | growth (OVCAR-3 ovarian): -10.1% (active) | growth (HS 578T breast): -15.9% (active) | growth (NCI/ADR-RES ovarian): 0.698% (active) | growth (T-47D breast): -32.7% (active) | growth (BT-549 breast): -6.34% (active) | growth (MDA-MB-435 melanoma): -88.9% (active) | growth (MCF7 breast): -53.5% (active) | growth (HCT-116 colon): 2.09% (active) | growth (HCC-2998 colon): 47.6% | growth (KM12 colon): 15.3%

N#Cc1nc(-c2ccc(F)cc2)oc1S(=O)(=O)N1CCOCC1
growth (SR leukemia): -5.89% (active) | growth (RPMI-8226 leukemia): 41.2% | growth (OVCAR-8 ovarian): 63.1% | growth (OVCAR-4 ovarian): 60.9% | growth (SK-OV-3 ovarian): 99.4% | growth (IGROV1 ovarian): 78.3% | growth (OVCAR-3 ovarian): -88.4% (active) | growth (HS 578T breast): 123% | growth (NCI/ADR-RES ovarian): 91.1% | growth (T-47D breast): -6.45% (active) | growth (BT-549 breast): 98.5% | growth (MDA-MB-435 melanoma): 79.8% | growth (SW-620 colon): -77.9% (active) | growth (MCF7 breast): 30.4% | growth (HCT-116 colon): -18.4% (active) | growth (HCC-2998 colon): 106% | growth (KM12 colon): 102%

CCN(CC)CCn1c2ccc(OC)cc2c2sc3cc(OC)ccc3c(=O)c21
growth (SR leukemia): 1.43% (active) | growth (RPMI-8226 leukemia): 11.8% | growth (OVCAR-8 ovarian): 30% | growth (OVCAR-4 ovarian): 37.7% | growth (SK-OV-3 ovarian): 56.5% | growth (IGROV1 ovarian): 14.5% | growth (OVCAR-3 ovarian): 31.5% | growth (HS 578T breast): 46.1% | growth (NCI/ADR-RES ovarian): 23% | growth (T-47D breast): 48.5% | growth (BT-549 breast): 61.7% | growth (MDA-MB-435 melanoma): 35.7% | growth (SW-620 colon): 8.87% (active) | growth (MCF7 breast): 4.61% (active) | growth (HCT-116 colon): 4.6% (active) | growth (HCC-2998 colon): 35.7% | growth (KM12 colon): 22.4%

O=S(=O)(NCCCNc1nccc(-c2c(-c3ccc(F)c(O)c3)nc3sccn23)n1)c1ccccc1
growth (SR leukemia): 33.9% | growth (RPMI-8226 leukemia): 40.3% | growth (OVCAR-8 ovarian): 54.2% | growth (OVCAR-4 ovarian): 75.6% | growth (SK-OV-3 ovarian): 78% | growth (IGROV1 ovarian): 65% | growth (OVCAR-3 ovarian): 66% | growth (HS 578T breast): 72.8% | growth (T-47D breast): 64.8% | growth (BT-549 breast): 91.1% | growth (MDA-MB-435 melanoma): 29.3% | growth (SW-620 colon): 56.2% | growth (MCF7 breast): 58.5% | growth (HCT-116 colon): 30.6% | growth (HCC-2998 colon): 78.2% | growth (KM12 colon): 64.6%

C=C1CC[C@@H]2[C@](C)(COC(C)=O)[C@H](OC(C)=O)CC[C@@]2(C)[C@@H]1CC(Nc1ccc(S(=O)(=O)Nc2ncccn2)cc1)C1=CCOC1=O (stereo not given in full)
growth (SR leukemia): -4.43% (active) | growth (RPMI-8226 leukemia): -12.7% (active) | growth (OVCAR-8 ovarian): 3.81% (active) | growth (OVCAR-4 ovarian): 42.7% | growth (SK-OV-3 ovarian): 84.7% | growth (IGROV1 ovarian): 7.21% (active) | growth (OVCAR-3 ovarian): -80.6% (active) | growth (HS 578T breast): 51.2% | growth (NCI/ADR-RES ovarian): 16.1% | growth (T-47D breast): 42.3% | growth (BT-549 breast): -32% (active) | growth (MDA-MB-435 melanoma): -14.8% (active) | growth (SW-620 colon): -70% (active) | growth (MCF7 breast): -19.6% (active) | growth (HCT-116 colon): -55% (active) | growth (HCC-2998 colon): 32% | growth (KM12 colon): -13.2% (active)

O=C(Nc1cccc(-c2ccc(Cl)c(C(F)(F)F)c2)c1)C1CCN(Cc2cccc3cccnc23)CC1
growth (SR leukemia): -25.7% (active) | growth (RPMI-8226 leukemia): -27.3% (active) | growth (OVCAR-8 ovarian): -38.3% (active) | growth (OVCAR-4 ovarian): 17.4% | growth (SK-OV-3 ovarian): 55.4% | growth (IGROV1 ovarian): -56.2% (active) | growth (OVCAR-3 ovarian): -66.4% (active) | growth (HS 578T breast): 5.48% (active) | growth (NCI/ADR-RES ovarian): 0.0048% (active) | growth (T-47D breast): -55.8% (active) | growth (BT-549 breast): 63.5% | growth (MDA-MB-435 melanoma): -83.7% (active) | growth (SW-620 colon): -83% (active) | growth (MCF7 breast): -89.9% (active) | growth (HCT-116 colon): -75% (active) | growth (HCC-2998 colon): -83.5% (active) | growth (KM12 colon): -27.4% (active)

COc1ccc2c(c1)N(CCO)C1=C(C(=O)OC1)C2c1cccc(F)c1 (stereo not given)
growth (SR leukemia): 16% | growth (RPMI-8226 leukemia): 21.3% | growth (OVCAR-8 ovarian): 11% | growth (OVCAR-4 ovarian): 51.5% | growth (SK-OV-3 ovarian): 23.2% | growth (IGROV1 ovarian): 34.5% | growth (OVCAR-3 ovarian): -16.7% (active) | growth (HS 578T breast): 34.2% | growth (T-47D breast): 56.7% | growth (BT-549 breast): 50% | growth (MDA-MB-435 melanoma): -40.6% (active) | growth (SW-620 colon): 26.9% | growth (MCF7 breast): 18.1% | growth (HCT-116 colon): 4.87% (active) | growth (HCC-2998 colon): 4.78% (active) | growth (KM12 colon): 15.5%

COc1ccccc1NC(=O)N=Nc1c(O)[nH]c2ccccc12
growth (SR leukemia): 83.9% | growth (RPMI-8226 leukemia): 84.8% | growth (OVCAR-8 ovarian): 92.9% | growth (OVCAR-4 ovarian): 105% | growth (SK-OV-3 ovarian): 97.8% | growth (IGROV1 ovarian): 82% | growth (OVCAR-3 ovarian): 107% | growth (HS 578T breast): 87.8% | growth (NCI/ADR-RES ovarian): 94.1% | growth (T-47D breast): 68.6% | growth (BT-549 breast): 97.9% | growth (MDA-MB-435 melanoma): 91% | growth (MCF7 breast): 59% | growth (HCT-116 colon): 93% | growth (HCC-2998 colon): 94.4% | growth (KM12 colon): 94.8%

COc1cc(/C=C/C(=O)c2ccc(F)cc2)ccc1OCCCCOc1ccc(/C=C/C(=O)c2c(C)nc3ccccc3c2C)cc1OC
growth (SR leukemia): 79.2% | growth (RPMI-8226 leukemia): 79.3% | growth (OVCAR-8 ovarian): 78.3% | growth (OVCAR-4 ovarian): 76.5% | growth (SK-OV-3 ovarian): 107% | growth (IGROV1 ovarian): 101% | growth (OVCAR-3 ovarian): 92% | growth (HS 578T breast): 117% | growth (NCI/ADR-RES ovarian): 91.4% | growth (T-47D breast): 92.7% | growth (BT-549 breast): 154% | growth (MDA-MB-435 melanoma): 94.4% | growth (SW-620 colon): 102% | growth (MCF7 breast): 80.1% | growth (HCT-116 colon): 90.8% | growth (KM12 colon): 111%

O=C1NC(=O)C(Cc2ccc(OCc3ccc(-c4ccc(Cl)cc4Cl)cc3)cc2)S1 (stereo not given)
growth (SR leukemia): 29.3% | growth (RPMI-8226 leukemia): 38.5% | growth (OVCAR-8 ovarian): 42.6% | growth (OVCAR-4 ovarian): 47.4% | growth (SK-OV-3 ovarian): 61.8% | growth (IGROV1 ovarian): 52.2% | growth (OVCAR-3 ovarian): 65.7% | growth (HS 578T breast): 65.1% | growth (NCI/ADR-RES ovarian): 22.7% | growth (T-47D breast): 16.1% | growth (BT-549 breast): 37.9% | growth (MDA-MB-435 melanoma): 24.5% | growth (SW-620 colon): 67.9% | growth (MCF7 breast): 28.5% | growth (HCT-116 colon): 38.6% | growth (HCC-2998 colon): 60.8% | growth (KM12 colon): 47.7%

Fc1cc2c(cc1Cl)N(c1ncnc3ccc(-c4ccc5n[nH]nc5c4)cc13)CC2
growth (SR leukemia): 66.8% | growth (RPMI-8226 leukemia): 92% | growth (OVCAR-8 ovarian): 85.6% | growth (OVCAR-4 ovarian): 81.3% | growth (SK-OV-3 ovarian): 95.6% | growth (IGROV1 ovarian): 32.2% | growth (OVCAR-3 ovarian): 69% | growth (HS 578T breast): 58.2% | growth (NCI/ADR-RES ovarian): 87.3% | growth (T-47D breast): 65.5% | growth (MDA-MB-435 melanoma): 92.4% | growth (SW-620 colon): 96.9% | growth (MCF7 breast): 80.3% | growth (HCT-116 colon): 96.7% | growth (KM12 colon): 97.7%

O=C(Nc1nc2ccccc2s1)c1ccc(F)cc1
growth (SR leukemia): 98.4% | growth (RPMI-8226 leukemia): 88.5% | growth (OVCAR-8 ovarian): 109% | growth (OVCAR-4 ovarian): 85.4% | growth (SK-OV-3 ovarian): 108% | growth (IGROV1 ovarian): 88.9% | growth (OVCAR-3 ovarian): 104% | growth (HS 578T breast): 140% | growth (NCI/ADR-RES ovarian): 95.7% | growth (T-47D breast): 55.3% | growth (BT-549 breast): 109% | growth (MDA-MB-435 melanoma): 101% | growth (SW-620 colon): 112% | growth (MCF7 breast): 68.1% | growth (HCT-116 colon): 92.8% | growth (HCC-2998 colon): 69.9% | growth (KM12 colon): 52.8%
